According to PubChem BioAssay (NCI):
About 83,000 compounds went through this panel and 20% of them were active in at least one assay; those are over-represented in the sample as a whole.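 In brief: 96-well plates, 48 h treatment, single concentration, percent growth endpoint.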 Activity calls are given as the source filed them. How the source made its calls: active means growth percent below 10; inactive means the rest.

How the values were obtained:
Test in all cases: NCI-60 one-dose screen, 48 h (100 = growth as untreated, 0 = no growth, -100 = all killed)
Settings in all cases: 10 µM unless noted
HCT-15 colon = tested on: HCT-15 colon
HT29 colon = tested on: HT29 colon
SNB-19 CNS = tested on: SNB-19 CNS
U251 CNS = tested on: U251 CNS
PC-3 prostate = tested on: PC-3 prostate
SK-MEL-5 melanoma = tested on: SK-MEL-5 melanoma
UACC-62 melanoma = tested on: UACC-62 melanoma
LOX IMVI melanoma = tested on: LOX IMVI melanoma
SK-MEL-28 melanoma = tested on: SK-MEL-28 melanoma
EKVX NSCLC = tested on: EKVX NSCLC
SN12C renal = tested on: SN12C renal
UO-31 renal = tested on: UO-31 renal
TK-10 renal = tested on: TK-10 renal
ACHN renal = tested on: ACHN renal
CAKI-1 renal = tested on: CAKI-1 renal
A498 renal = tested on: A498 renal
CCRF-CEM leukemia = tested on: CCRF-CEM leukemia
MOLT-4 leukemia = tested on: MOLT-4 leukemia
SK-MEL-2 melanoma = tested on: SK-MEL-2 melanoma

Measured: growth

C=C1CCC2C3(C)COC(C)(C)OC3CCC2(C)C1C/C=C1/C(=O)OCC1Oc1ccccc1OC (stereo unspecified)
inactive: HCT-15 colon 43% | HT29 colon 56.4% | SNB-19 CNS 88.7% | U251 CNS 100% | PC-3 prostate 90.5% | SK-MEL-5 melanoma 95.4% | UACC-62 melanoma 80.4% | SK-MEL-28 melanoma 101% | EKVX NSCLC 96.5% | SN12C renal 84.2% | UO-31 renal 83.5% | TK-10 renal 139% | ACHN renal 79.9% | CAKI-1 renal 90.6% | A498 renal 110% | CCRF-CEM leukemia 13.3% | MOLT-4 leukemia 77.7%
active: LOX IMVI melanoma -3.97%

COc1ccc(Nc2ncccc2C(=O)NCc2cn(Cc3cccc(Oc4ccccc4)c3)nn2)cc1
inactive: HCT-15 colon 32.2% | HT29 colon 12.6% | SNB-19 CNS 61.2% | U251 CNS 46.2% | PC-3 prostate 54.7% | SK-MEL-5 melanoma 16.3% | UACC-62 melanoma 35.3% | LOX IMVI melanoma 47.7% | SK-MEL-28 melanoma 63.3% | EKVX NSCLC 40.1% | SN12C renal 47.5% | UO-31 renal 40.9% | TK-10 renal 76.3% | ACHN renal 51.2% | CAKI-1 renal 42.3% | A498 renal 27.5% | MOLT-4 leukemia 48%

C=C1C(=O)O[C@@H]2[C@@H]3O[C@@](C)(CC/C=C(\C)CCC[C@@H]2C)[C@H](O)C[C@@H]13
inactive: HCT-15 colon 38.9% | HT29 colon 32.3% | SNB-19 CNS 84.3% | U251 CNS 56.4% | PC-3 prostate 39.8% | SK-MEL-5 melanoma 48.2% | UACC-62 melanoma 17.2% | LOX IMVI melanoma 44% | SK-MEL-28 melanoma 80.5% | EKVX NSCLC 76.3% | UO-31 renal 45% | TK-10 renal 32% | ACHN renal 51.9% | CAKI-1 renal 39% | A498 renal 66.8% | MOLT-4 leukemia 16.8%

O=C(Nc1ccc2c(c1)OCO2)C(=O)c1c[nH]c2cc(F)ccc12
active: LOX IMVI melanoma 8.88%
inactive: HCT-15 colon 57.2% | HT29 colon 62% | SNB-19 CNS 85.1% | U251 CNS 58.4% | PC-3 prostate 63.8% | SK-MEL-5 melanoma 58% | UACC-62 melanoma 22% | SK-MEL-28 melanoma 30.7% | EKVX NSCLC 72.4% | SN12C renal 79.5% | UO-31 renal 71.2% | TK-10 renal 72.7% | ACHN renal 44.9% | CAKI-1 renal 32.7% | A498 renal 55% | MOLT-4 leukemia 63.1%

CN(CCCCCl)P(=O)(OCc1ccc([N+](=O)[O-])o1)C(F)(F)C[C@H](NC(=O)CNC(=O)c1ccc(N=[N+]=[N-])cc1)C(=O)NCCc1ccc(O)cc1 (stereo partly specified)
inactive: HCT-15 colon 103% | HT29 colon 86.3% | SNB-19 CNS 94.1% | U251 CNS 69.1% | PC-3 prostate 101% | SK-MEL-5 melanoma 91.3% | UACC-62 melanoma 59.7% | LOX IMVI melanoma 79.3% | SK-MEL-28 melanoma 63.9% | EKVX NSCLC 102% | SN12C renal 95.2% | UO-31 renal 84.7% | TK-10 renal 121% | ACHN renal 106% | A498 renal 104% | MOLT-4 leukemia 74.7%

COc1ccc(Nc2ncccc2C(=O)NCc2cn(Cc3cccc(Oc4ccccc4)c3)nn2)c(OC)c1
active: HT29 colon 3.15% | A498 renal -3.05%
inactive: HCT-15 colon 26.1% | SNB-19 CNS 44.5% | U251 CNS 30.2% | PC-3 prostate 43.9% | SK-MEL-5 melanoma 23% | UACC-62 melanoma 33.9% | LOX IMVI melanoma 48.4% | SK-MEL-28 melanoma 61.8% | EKVX NSCLC 46.5% | SN12C renal 33.7% | UO-31 renal 48% | TK-10 renal 64.5% | ACHN renal 48% | CAKI-1 renal 44.8% | MOLT-4 leukemia 40%

NC1N=C(SCC(=O)N2CCN(c3cc4c(cc3F)c(=O)c(C(=O)O)cn4C3CC3)CC2)NC(=O)/C1=C/c1ccc(Cl)cc1 (stereo unspecified)
inactive: HCT-15 colon 97.3% | HT29 colon 111% | SNB-19 CNS 99.7% | U251 CNS 99.8% | PC-3 prostate 95.4% | SK-MEL-5 melanoma 102% | UACC-62 melanoma 99.9% | LOX IMVI melanoma 102% | SK-MEL-28 melanoma 110% | EKVX NSCLC 92.8% | SN12C renal 99.4% | UO-31 renal 79% | TK-10 renal 107% | ACHN renal 102% | CAKI-1 renal 91.2% | A498 renal 106% | CCRF-CEM leukemia 107% | MOLT-4 leukemia 109%

COc1ccc(C(=O)N2NC(=O)/C(=C/c3ccc(F)cc3)N=C2c2ccccc2)cc1
inactive: HCT-15 colon 73% | HT29 colon 94.6% | SNB-19 CNS 83.7% | U251 CNS 56.4% | PC-3 prostate 89.1% | SK-MEL-5 melanoma 96.1% | UACC-62 melanoma 77.4% | LOX IMVI melanoma 91.7% | SK-MEL-28 melanoma 102% | EKVX NSCLC 88.4% | SN12C renal 84.7% | UO-31 renal 91.7% | TK-10 renal 96.4% | ACHN renal 94.2% | CAKI-1 renal 86.1% | A498 renal 69.2% | MOLT-4 leukemia 42.4%

CC(=O)OC[C@]12CC[C@H]3[C@@H](C[C@H]4O[C@]45CC=CC(=O)[C@]35C)[C@]1(O)CC[C@@]2(O)[C@@](C)(O)C1CC(C)=C(C)C(=O)O1 (stereo partly specified)
active: HCT-15 colon 0% | HT29 colon -21.2% | SNB-19 CNS 5.89% | U251 CNS -14.5% | PC-3 prostate 2.94% | SK-MEL-5 melanoma -78.7% | UACC-62 melanoma -71.1% | LOX IMVI melanoma -74.9% | SK-MEL-28 melanoma -49.9% | EKVX NSCLC -14.1% | SN12C renal -39.2% | UO-31 renal -18.5% | ACHN renal -64.1% | CAKI-1 renal -63.7% | A498 renal -76.2% | CCRF-CEM leukemia -8.89% | MOLT-4 leukemia 7.75%

COc1ccc(-c2cnoc2-c2ccc(OC)cc2O)cc1
inactive: HCT-15 colon 26.7% | HT29 colon 24.1% | SNB-19 CNS 42.4% | U251 CNS 25.6% | PC-3 prostate 53.2% | SK-MEL-5 melanoma 15.8% | UACC-62 melanoma 28.9% | LOX IMVI melanoma 41.2% | SK-MEL-28 melanoma 45% | EKVX NSCLC 82.9% | SN12C renal 37.2% | UO-31 renal 74.5% | TK-10 renal 86.9% | ACHN renal 57.4% | CAKI-1 renal 45.2% | MOLT-4 leukemia 44.2%
active: A498 renal 7.36%

CC12CCC3C4(C)COC(c5ccco5)OC4CCC3(C)C1CC(C1=CCOC1=O)O2 (stereo unspecified)
inactive: HCT-15 colon 97.7% | HT29 colon 105% | SNB-19 CNS 97.3% | U251 CNS 110% | PC-3 prostate 90.5% | SK-MEL-5 melanoma 101% | UACC-62 melanoma 87.8% | LOX IMVI melanoma 106% | SK-MEL-2 melanoma 131% | EKVX NSCLC 91.6% | SN12C renal 96.4% | UO-31 renal 81.5% | TK-10 renal 105% | ACHN renal 102% | CAKI-1 renal 92.4% | A498 renal 103% | CCRF-CEM leukemia 101% | MOLT-4 leukemia 97.5%

O=C(NNC(=O)N1c2ccccc2C=Cc2ccccc21)c1ccccc1
inactive: HCT-15 colon 101% | HT29 colon 103% | SNB-19 CNS 100% | U251 CNS 109% | PC-3 prostate 98.5% | SK-MEL-5 melanoma 104% | UACC-62 melanoma 101% | LOX IMVI melanoma 104% | SK-MEL-2 melanoma 119% | EKVX NSCLC 91.7% | SN12C renal 102% | UO-31 renal 96% | TK-10 renal 96% | ACHN renal 102% | CAKI-1 renal 97.3% | A498 renal 103% | CCRF-CEM leukemia 98.9% | MOLT-4 leukemia 102%

COc1ccc(NC(=O)c2c(Nc3ccc(OC)cc3OC)n[nH]c2N)c(OC)c1
inactive: HCT-15 colon 104% | HT29 colon 102% | SNB-19 CNS 90.3% | U251 CNS 96.4% | PC-3 prostate 90.6% | SK-MEL-5 melanoma 79.9% | UACC-62 melanoma 68% | LOX IMVI melanoma 101% | SK-MEL-2 melanoma 102% | EKVX NSCLC 89.1% | SN12C renal 90% | UO-31 renal 69.7% | TK-10 renal 117% | ACHN renal 95% | CAKI-1 renal 94.9% | A498 renal 114% | CCRF-CEM leukemia 110% | MOLT-4 leukemia 78.8%

COc1ccc(C(=O)N2NC(=O)/C(=C/c3cn(-c4ccccc4)nc3-c3ccccc3)N=C2c2ccccc2)cc1
inactive: HCT-15 colon 98.2% | HT29 colon 99% | SNB-19 CNS 88.6% | U251 CNS 91.2% | PC-3 prostate 95.3% | SK-MEL-5 melanoma 105% | UACC-62 melanoma 93% | LOX IMVI melanoma 99.2% | EKVX NSCLC 96.1% | SN12C renal 95% | UO-31 renal 93.7% | TK-10 renal 103% | ACHN renal 106% | CAKI-1 renal 95.6% | A498 renal 77.6% | MOLT-4 leukemia 85%

O=C1NC(=C(Cl)Cl)/C(=N/S(=O)(=O)N2CCC(C3(C(F)(F)F)N=N3)CC2)N1
active: HCT-15 colon -60.6% | HT29 colon -10.2%
inactive: SNB-19 CNS 86.7% | U251 CNS 45.2% | PC-3 prostate 89.6% | SK-MEL-5 melanoma 92% | UACC-62 melanoma 91.7% | SK-MEL-28 melanoma 99.1% | SK-MEL-2 melanoma 101% | EKVX NSCLC 89.6% | SN12C renal 87.7% | UO-31 renal 85.7% | TK-10 renal 97% | ACHN renal 103% | CAKI-1 renal 74.5% | A498 renal 94.9% | MOLT-4 leukemia 54.9%

Nc1cc2c([nH]c[n+]2CC#CCCl)c(SCC#CCCl)n1
active: HCT-15 colon -43.3% | HT29 colon -50.3% | SNB-19 CNS -66.8% | U251 CNS -64.8% | PC-3 prostate -20.3% | SK-MEL-5 melanoma -93.3% | UACC-62 melanoma -91.5% | LOX IMVI melanoma -91% | SK-MEL-2 melanoma -30% | SN12C renal -10.9% | UO-31 renal -76.8% | TK-10 renal -4.18% | ACHN renal -34.7% | CAKI-1 renal 6.37% | A498 renal -52.1% | CCRF-CEM leukemia 8.89% | MOLT-4 leukemia -1.5%

O=C(NCCNc1nccc(-n2ccc3cccnc32)n1)c1ccc(C(F)(F)F)cc1
inactive: HCT-15 colon 104% | HT29 colon 113% | SNB-19 CNS 104% | U251 CNS 99.8% | PC-3 prostate 102% | SK-MEL-5 melanoma 101% | UACC-62 melanoma 94.6% | LOX IMVI melanoma 99.4% | EKVX NSCLC 94.2% | SN12C renal 98.7% | UO-31 renal 84% | TK-10 renal 134% | ACHN renal 97.6% | CAKI-1 renal 87.6% | A498 renal 108% | CCRF-CEM leukemia 101% | MOLT-4 leukemia 104%
